Holding throughout (test): DAPPL (digital affinity profiling via proximity ligation, sequencing); 10 mM Tris-HCl pH 7.5, 50 mM NaCl, 1 mM DTT, 4% glycerol, room temperature, 30 min; GST-TFs on glutathione beads, 16-mer random dsDNA library, 0.1% formaldehyde crosslink after washing; high values mean tight binding
Conditions in all cases: protein: recombinant; tags: N-terminal GST; dsDNA, one strand shown

Assay [1] deals with T1, FLI1 (Homo sapiens, UniProt Q01543 1-452).
T1 sequence: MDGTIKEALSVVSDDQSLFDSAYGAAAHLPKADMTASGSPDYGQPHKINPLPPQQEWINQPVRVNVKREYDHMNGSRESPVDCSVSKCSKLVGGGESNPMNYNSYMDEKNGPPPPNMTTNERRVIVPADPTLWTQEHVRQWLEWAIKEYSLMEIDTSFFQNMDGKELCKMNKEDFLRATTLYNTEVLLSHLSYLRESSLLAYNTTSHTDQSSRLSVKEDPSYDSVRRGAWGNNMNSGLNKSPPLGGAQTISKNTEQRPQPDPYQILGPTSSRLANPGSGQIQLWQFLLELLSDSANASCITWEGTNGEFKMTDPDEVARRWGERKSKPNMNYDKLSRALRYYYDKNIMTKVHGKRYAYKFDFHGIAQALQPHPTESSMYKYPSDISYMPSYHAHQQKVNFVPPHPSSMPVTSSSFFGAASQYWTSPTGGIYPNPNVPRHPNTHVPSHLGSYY
In a few lines:
(§1)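 GST fusions of human transcription factors were expressed in yeast and captured with glutathione beads. Once given DNA barcodes and pooled alongside a tag-only sample, they were incubated for 30 min at room temperature with 200 nmole of a random double-stranded 16-mer DNA library in Tris/NaCl/DTT/glycerol buffer, then washed, crosslinked (0.1% formaldehyde), proximity-ligated, PCR-amplified and sequenced on an Illumina NextSeq500. The binding signal of each hexamer is its read frequency for a factor divided by its frequency for the tag-only sample.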

In assay [2] the target is T2, ELK1 (Homo sapiens, UniProt P19419 1-428).
T2 sequence: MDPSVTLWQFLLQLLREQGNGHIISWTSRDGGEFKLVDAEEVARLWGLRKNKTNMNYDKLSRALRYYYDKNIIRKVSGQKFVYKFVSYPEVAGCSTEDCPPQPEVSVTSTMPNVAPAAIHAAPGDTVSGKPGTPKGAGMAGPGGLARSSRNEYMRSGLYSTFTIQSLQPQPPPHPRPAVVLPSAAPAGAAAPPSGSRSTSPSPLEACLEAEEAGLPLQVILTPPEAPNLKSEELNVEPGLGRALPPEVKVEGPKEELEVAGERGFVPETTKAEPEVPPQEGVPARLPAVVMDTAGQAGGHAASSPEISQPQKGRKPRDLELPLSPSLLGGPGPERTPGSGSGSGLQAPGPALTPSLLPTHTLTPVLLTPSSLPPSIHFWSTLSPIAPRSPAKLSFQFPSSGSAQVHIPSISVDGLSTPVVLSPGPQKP
In a few lines:
as §1

Assay [3] concerns the target T3, GABPA (Homo sapiens, UniProt Q06546 1-454).
T3 sequence: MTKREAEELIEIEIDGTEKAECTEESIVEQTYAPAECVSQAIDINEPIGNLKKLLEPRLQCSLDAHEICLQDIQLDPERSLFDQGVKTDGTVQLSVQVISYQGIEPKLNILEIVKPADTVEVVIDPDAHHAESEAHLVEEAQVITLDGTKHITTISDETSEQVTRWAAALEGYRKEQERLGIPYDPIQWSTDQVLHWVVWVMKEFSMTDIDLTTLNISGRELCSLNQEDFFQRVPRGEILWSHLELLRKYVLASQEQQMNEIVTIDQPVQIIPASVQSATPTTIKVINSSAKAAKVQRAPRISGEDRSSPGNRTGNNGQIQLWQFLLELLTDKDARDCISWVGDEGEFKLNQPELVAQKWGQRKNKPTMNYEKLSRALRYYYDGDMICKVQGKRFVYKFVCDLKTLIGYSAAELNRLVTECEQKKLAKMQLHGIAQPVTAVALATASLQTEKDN
An outline of the steps:
as §1

In assay [4] the target is T4, ERG (Homo sapiens, UniProt P11308 1-479).
T4 sequence: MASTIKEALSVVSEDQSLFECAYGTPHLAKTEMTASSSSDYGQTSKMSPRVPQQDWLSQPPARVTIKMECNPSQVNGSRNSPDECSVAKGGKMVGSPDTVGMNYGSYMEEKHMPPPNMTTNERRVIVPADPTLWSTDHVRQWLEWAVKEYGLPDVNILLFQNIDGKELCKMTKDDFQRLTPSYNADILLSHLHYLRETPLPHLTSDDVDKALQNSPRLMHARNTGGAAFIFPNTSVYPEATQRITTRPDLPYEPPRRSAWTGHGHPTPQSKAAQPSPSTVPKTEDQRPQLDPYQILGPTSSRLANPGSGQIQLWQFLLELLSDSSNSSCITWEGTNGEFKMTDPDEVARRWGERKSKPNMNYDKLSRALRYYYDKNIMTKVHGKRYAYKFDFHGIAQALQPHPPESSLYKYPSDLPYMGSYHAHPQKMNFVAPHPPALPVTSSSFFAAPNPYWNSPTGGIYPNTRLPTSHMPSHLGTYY
In a few lines:
as §1

Assay [5] deals with ELF1 (Homo sapiens, UniProt P32519 1-619). An outline of the steps: as §1
Chain of ELF1 (P32519 whole entry): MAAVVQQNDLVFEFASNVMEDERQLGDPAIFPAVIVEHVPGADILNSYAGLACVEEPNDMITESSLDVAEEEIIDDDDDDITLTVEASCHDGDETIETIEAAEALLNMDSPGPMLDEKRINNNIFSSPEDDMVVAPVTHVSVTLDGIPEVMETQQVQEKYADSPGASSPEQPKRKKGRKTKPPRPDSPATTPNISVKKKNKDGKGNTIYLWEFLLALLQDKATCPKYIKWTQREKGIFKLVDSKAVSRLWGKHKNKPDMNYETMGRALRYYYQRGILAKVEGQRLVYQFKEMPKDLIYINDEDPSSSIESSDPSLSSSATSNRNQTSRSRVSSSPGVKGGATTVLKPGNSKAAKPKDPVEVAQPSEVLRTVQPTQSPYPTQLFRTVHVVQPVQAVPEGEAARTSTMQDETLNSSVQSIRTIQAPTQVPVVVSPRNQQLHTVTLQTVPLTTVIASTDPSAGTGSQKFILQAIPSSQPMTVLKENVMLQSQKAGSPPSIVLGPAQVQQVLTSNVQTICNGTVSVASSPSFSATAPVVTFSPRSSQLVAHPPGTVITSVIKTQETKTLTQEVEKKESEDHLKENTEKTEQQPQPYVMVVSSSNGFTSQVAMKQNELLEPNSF
Assay [6] has as its target T5, EHF (Homo sapiens, UniProt Q9NZC4 1-300).
T5 sequence: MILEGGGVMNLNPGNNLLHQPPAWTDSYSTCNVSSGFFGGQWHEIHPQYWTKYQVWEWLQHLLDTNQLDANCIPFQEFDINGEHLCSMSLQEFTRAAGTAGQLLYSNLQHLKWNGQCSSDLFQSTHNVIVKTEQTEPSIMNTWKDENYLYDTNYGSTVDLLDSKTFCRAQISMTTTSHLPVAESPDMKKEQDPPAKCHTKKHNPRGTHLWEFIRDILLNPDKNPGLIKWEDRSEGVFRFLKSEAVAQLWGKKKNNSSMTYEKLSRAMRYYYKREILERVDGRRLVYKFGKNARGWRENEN
An outline of the steps: as §1

The target of assay [7] is SPI1 (Homo sapiens, UniProt P17947 1-270). An outline of the steps: as §1
The target in assay [8] is SPIB (Homo sapiens, UniProt Q01892 1-262). An outline of the steps:
as §1

The target of assay [9] is T6, ELK3 (Homo sapiens, UniProt P41970 1-407).
T6 sequence: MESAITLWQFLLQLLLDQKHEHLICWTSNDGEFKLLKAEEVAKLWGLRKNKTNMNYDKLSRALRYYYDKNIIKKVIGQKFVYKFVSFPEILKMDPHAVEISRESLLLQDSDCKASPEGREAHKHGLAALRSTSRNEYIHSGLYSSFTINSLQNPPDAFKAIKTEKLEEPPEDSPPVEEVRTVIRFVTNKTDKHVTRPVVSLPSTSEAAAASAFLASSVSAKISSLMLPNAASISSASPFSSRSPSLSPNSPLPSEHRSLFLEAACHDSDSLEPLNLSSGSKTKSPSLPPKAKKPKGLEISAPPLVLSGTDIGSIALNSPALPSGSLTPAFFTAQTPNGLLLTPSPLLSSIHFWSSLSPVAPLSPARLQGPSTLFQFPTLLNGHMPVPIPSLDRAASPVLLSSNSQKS
In a few lines: as §1

Assay [10] addresses T7, FEV (Homo sapiens, UniProt Q99581 1-238).
T7 sequence: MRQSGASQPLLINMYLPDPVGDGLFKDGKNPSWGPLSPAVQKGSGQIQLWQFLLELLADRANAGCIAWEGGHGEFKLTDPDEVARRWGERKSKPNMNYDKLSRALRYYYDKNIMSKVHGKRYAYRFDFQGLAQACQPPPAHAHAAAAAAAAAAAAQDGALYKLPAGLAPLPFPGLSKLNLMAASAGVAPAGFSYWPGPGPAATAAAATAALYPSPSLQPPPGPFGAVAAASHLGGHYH
In a few lines: as §1

For assay [11], the target named is ETV5 (Homo sapiens, UniProt P41161 1-510). In a few lines:
as §1

The target of assay [12] is T8, SPIC (Homo sapiens, UniProt Q8N5J4 1-248).
T8 sequence: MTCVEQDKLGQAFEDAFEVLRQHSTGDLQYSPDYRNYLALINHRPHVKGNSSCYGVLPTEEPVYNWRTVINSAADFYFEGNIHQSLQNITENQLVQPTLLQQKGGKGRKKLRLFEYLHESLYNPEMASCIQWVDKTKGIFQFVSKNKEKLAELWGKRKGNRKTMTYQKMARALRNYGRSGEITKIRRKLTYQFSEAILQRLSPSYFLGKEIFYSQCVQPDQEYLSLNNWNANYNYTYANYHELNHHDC
In a few lines:
as §1

In assay [13] the target is ELF4 (Homo sapiens, UniProt Q99607 1-663). An outline of the steps:
as §1

For assay [14], the target named is T9, ELK4 (Homo sapiens, UniProt P28324-2 1-405).
T9 sequence: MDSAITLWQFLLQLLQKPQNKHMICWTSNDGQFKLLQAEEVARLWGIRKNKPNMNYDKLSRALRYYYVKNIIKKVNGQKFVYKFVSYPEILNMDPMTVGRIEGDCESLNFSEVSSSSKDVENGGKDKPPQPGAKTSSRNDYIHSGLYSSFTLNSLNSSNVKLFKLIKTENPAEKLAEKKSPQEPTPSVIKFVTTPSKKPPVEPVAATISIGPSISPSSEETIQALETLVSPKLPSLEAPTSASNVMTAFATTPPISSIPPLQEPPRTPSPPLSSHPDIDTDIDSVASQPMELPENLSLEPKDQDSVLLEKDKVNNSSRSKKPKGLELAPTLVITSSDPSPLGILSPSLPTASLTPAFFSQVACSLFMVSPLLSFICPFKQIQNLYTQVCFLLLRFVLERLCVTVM
In a few lines:
as §1

The target in assay [15] is T10, ETV2 (Homo sapiens, UniProt O00321 1-342).
T10 sequence: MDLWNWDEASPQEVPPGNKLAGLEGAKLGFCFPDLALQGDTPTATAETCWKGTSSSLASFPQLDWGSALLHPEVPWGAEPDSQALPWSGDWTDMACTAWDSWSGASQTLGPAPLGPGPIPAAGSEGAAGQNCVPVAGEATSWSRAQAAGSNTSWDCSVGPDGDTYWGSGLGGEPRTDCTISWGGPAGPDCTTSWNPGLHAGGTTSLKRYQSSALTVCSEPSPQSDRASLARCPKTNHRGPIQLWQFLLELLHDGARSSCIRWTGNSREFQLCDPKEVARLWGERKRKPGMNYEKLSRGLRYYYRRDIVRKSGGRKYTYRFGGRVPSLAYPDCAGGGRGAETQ
An outline of the steps:
as §1

For assay [16], the target named is T11, ELF3 (Homo sapiens, UniProt P78545 1-371).
T11 sequence: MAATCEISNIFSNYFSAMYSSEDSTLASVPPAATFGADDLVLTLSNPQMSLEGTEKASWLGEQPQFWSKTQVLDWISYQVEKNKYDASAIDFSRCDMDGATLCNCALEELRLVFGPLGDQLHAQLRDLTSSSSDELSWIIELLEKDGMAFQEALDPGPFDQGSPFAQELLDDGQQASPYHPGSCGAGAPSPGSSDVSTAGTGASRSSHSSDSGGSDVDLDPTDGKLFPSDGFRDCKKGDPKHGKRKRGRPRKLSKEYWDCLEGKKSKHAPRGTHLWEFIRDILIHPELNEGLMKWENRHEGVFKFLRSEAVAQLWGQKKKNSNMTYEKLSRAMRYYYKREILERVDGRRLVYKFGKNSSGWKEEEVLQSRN
In a few lines: as §1

For assay [17], the target named is ETV1 (Homo sapiens, UniProt P50549 1-477). An outline of the steps:
as §1

Chain of SPIB (Q01892 whole entry): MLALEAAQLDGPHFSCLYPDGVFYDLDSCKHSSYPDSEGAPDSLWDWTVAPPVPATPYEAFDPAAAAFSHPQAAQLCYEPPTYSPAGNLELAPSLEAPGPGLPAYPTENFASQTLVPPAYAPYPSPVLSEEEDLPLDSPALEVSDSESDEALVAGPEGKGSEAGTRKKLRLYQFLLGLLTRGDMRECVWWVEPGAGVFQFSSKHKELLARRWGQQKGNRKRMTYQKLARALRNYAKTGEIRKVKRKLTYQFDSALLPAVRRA
Chain of ELF4 (Q99607 whole entry): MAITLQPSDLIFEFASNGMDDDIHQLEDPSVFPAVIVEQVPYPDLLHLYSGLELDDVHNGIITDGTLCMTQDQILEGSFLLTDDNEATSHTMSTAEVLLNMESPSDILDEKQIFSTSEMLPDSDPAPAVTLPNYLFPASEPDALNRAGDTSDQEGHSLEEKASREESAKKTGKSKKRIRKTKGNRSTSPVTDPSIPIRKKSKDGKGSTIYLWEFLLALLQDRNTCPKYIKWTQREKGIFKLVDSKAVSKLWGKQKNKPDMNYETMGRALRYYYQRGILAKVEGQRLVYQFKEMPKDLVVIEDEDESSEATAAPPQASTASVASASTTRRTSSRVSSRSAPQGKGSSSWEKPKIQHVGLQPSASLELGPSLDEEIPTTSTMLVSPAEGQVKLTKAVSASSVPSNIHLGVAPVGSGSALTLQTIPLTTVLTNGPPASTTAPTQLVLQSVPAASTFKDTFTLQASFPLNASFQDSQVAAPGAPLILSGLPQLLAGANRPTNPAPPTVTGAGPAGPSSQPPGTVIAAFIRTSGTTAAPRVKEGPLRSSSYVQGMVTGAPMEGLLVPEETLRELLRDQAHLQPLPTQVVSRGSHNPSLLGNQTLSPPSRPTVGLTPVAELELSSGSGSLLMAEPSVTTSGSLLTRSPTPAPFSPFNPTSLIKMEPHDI
Chain of ETV5 (P41161 whole entry): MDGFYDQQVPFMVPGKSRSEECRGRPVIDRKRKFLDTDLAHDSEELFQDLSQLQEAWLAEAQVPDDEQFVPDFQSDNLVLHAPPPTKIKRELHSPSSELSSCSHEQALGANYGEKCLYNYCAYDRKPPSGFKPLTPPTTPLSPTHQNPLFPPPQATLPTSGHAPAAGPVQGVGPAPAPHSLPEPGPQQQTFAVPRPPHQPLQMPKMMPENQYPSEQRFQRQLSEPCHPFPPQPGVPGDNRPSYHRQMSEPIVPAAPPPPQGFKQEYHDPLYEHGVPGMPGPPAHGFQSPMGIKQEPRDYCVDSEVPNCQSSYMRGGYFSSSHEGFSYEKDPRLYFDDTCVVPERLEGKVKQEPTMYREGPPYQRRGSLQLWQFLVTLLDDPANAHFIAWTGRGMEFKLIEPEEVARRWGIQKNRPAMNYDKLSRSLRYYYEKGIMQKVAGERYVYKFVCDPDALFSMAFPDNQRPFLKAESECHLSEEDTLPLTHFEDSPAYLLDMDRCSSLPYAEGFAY
Chain of ETV1 (P50549 whole entry): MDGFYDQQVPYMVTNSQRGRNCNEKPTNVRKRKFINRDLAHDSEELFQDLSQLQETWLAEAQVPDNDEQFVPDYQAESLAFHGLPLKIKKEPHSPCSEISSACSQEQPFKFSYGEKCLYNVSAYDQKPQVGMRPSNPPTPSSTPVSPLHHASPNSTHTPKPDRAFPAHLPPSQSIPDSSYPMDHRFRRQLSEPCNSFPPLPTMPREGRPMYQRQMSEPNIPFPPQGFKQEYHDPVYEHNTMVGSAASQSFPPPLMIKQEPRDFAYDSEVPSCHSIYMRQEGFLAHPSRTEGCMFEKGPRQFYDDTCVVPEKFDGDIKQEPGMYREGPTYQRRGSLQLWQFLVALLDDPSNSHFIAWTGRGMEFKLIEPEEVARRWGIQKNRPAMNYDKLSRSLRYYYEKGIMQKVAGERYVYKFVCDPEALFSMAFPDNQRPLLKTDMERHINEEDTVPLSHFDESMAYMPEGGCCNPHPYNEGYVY

As to TGCCCT, the binding signal is 1.21 fold enrichment (6-mer frequency, TF over GST control) in assay [1]; 1.25 fold enrichment (6-mer frequency, TF over GST control) in assay [2]; 1.21 fold enrichment (6-mer frequency, TF over GST control) in [3]; 1.09 fold enrichment (6-mer frequency, TF over GST control) in [4]; 1.25 fold enrichment (6-mer frequency, TF over GST control) in [5]; 1.12 fold enrichment (6-mer frequency, TF over GST control) in [6]. Further, the binding signal in [7] was 1.15 fold enrichment (6-mer frequency, TF over GST control); in assay [8] it was 1.16 fold enrichment (6-mer frequency, TF over GST control); in assay [9], 1.07 fold enrichment (6-mer frequency, TF over GST control); in assay [10] it was 1.18 fold enrichment (6-mer frequency, TF over GST control); in assay [11], 1.11 fold enrichment (6-mer frequency, TF over GST control); in [12], 1.2 fold enrichment (6-mer frequency, TF over GST control). The binding signal in assay [13] was 1.12 fold enrichment (6-mer frequency, TF over GST control); in assay [14] it was 1.25 fold enrichment (6-mer frequency, TF over GST control); in [15], 1.13 fold enrichment (6-mer frequency, TF over GST control); in assay [16], 1.27 fold enrichment (6-mer frequency, TF over GST control); in [17], 1.08 fold enrichment (6-mer frequency, TF over GST control).
Take CGTTAC: the binding signal was 1.17 fold enrichment (6-mer frequency, TF over GST control) in [1]; 1.09 fold enrichment (6-mer frequency, TF over GST control) in assay [2]; 1.08 fold enrichment (6-mer frequency, TF over GST control) in assay [3]; 1.11 fold enrichment (6-mer frequency, TF over GST control) in [4]; 1.12 fold enrichment (6-mer frequency, TF over GST control) in [5]; 1.14 fold enrichment (6-mer frequency, TF over GST control) in assay [6]. In addition, the binding signal is 1.27 fold enrichment (6-mer frequency, TF over GST control) in assay [7]; 1.11 fold enrichment (6-mer frequency, TF over GST control) in assay [8]; 1.21 fold enrichment (6-mer frequency, TF over GST control) in assay [9]; 1.13 fold enrichment (6-mer frequency, TF over GST control) in assay [10]; 1.08 fold enrichment (6-mer frequency, TF over GST control) in assay [11]; 1.05 fold enrichment (6-mer frequency, TF over GST control) in assay [12]. Besides, the binding signal was 1.07 fold enrichment (6-mer frequency, TF over GST control) in assay [13]; 1.02 fold enrichment (6-mer frequency, TF over GST control) in [14]; 1.02 fold enrichment (6-mer frequency, TF over GST control) in assay [15]; 1.04 fold enrichment (6-mer frequency, TF over GST control) in assay [16]; 1.17 fold enrichment (6-mer frequency, TF over GST control) in assay [17].

Source of the values: PMC7862700, “An all-to-all approach to the identification of sequence-specific readers for epigenetic DNA modifications on cytosine”.
